# Screens as filed in PubChem BioAssay.
# Compounds with a hit are over-represented: about 2.6% of the library has one in this group of screens.
# Mcl-1 Bim block: disrupts Bim peptide binding to human Mcl-1; Bead-based flow cytometry, Bim peptide-Mcl-1 binding; Q07820; actives 0.1% (n = 190,000); inhibition, % at 10 µM; AID 1009; in the data active = inhibition above about 40%
# Target sequence (Q07820 whole entry, looked up): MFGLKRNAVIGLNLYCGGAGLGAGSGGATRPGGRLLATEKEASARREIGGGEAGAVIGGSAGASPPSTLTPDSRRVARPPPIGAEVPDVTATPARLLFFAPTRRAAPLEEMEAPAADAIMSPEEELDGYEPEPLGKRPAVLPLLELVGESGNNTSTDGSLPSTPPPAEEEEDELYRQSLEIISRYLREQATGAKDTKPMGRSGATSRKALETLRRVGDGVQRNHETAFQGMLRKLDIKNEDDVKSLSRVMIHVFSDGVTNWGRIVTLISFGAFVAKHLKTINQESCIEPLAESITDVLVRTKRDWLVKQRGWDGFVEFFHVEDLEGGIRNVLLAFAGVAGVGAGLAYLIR
# eIF4E 4G PPI: blocks eIF4E binding to eIF4G. P63073+Q04637. TR-FRET eIF4E-eIF4GI(517-606) binding, 2 h. inhibition, % at 21.7 µM. actives 0.37% (n = 220,000);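 active = inhibition above about 30%, limit read from the data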
# Mcl1 Bid PPI: Mcl-1/Bid interaction inhibition; Q07820; TR-FRET Mcl-1/Bid-Dy647 peptide binding, 1536-well; inhibition, % at 21.7 µM; actives 0.97% (n = 220,000); AID 1021;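 active = compounds that cut the binding signal by more than half at the single screening dose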;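 also: His-tagged Mcl-1 with europium anti-His antibody binding Bid BH3 peptide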
# MCL1-BIM inh: MCL1-BIM-BH3 interaction inhibition (human); GST-MCL1 / FITC-Bim-BH3 fluorescence polarization; actives 0.68% (n = 320,000); inhibition, % at 10.9 µM; AID 2057;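 active = inhibition above the mean inhibition of all tested compounds plus 3 SD, set per campaign, cut at about 40% in these data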;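 also: higher means more loss of mP so more displacement of Bim peptide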
# 14-3-3 Bad PPI: disrupts binding of bovine 14-3-3 zeta to phospho-Bad peptide. P63103. TR-FRET 14-3-3zeta/Dy647-pBad peptide displacement, 1 h. inhibition, % at 21.7 µM. actives 0.71% (n = 220,000);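 active = inhibition above about 70%, limit read from the data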
# Mcl1 Noxa PPI: disrupts binding of human Mcl-1 to Noxa peptide | inhibition, % at 21.7 µM | actives 1.5% (n = 220,000) | AID 1022 | Q07820 | TR-FRET Mcl-1/Noxa peptide binding, 2 h;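 active = compounds that cut the protein-peptide binding signal by more than 50% relative to plate controls in a single-dose test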;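 also: His-tagged Mcl-1 with rhodamine Noxa BH3 peptide and terbium anti-His antibody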
# Hits are given with their value; – = inactive; · = not tested or not shown; [ ] = dose if it differs, or a comment.
SMILES,Mcl-1 Bim block,eIF4E 4G PPI,Mcl1 Bid PPI,MCL1-BIM inh,14-3-3 Bad PPI,Mcl1 Noxa PPI
N#Cc1c(-c2ccccc2)cc(-c2ccc3c(c2)OCO3)[nH]c1=O,·,·,·,–,·,·
CC1(OC(=O)C2CCCC2)C(=O)C=C2C=C3CCCN3C=C2C1=O (configuration not stated),·,·,·,–,·,·
CCN1CCN(CCOc2ccc(Br)cc2C)CC1,–,–,–,–,89,–
CC/C(=N/N=C(/CC)c1ccc(O)cc1)c1ccc(O)cc1,·,·,·,–,·,·
CCOc1ccc(-c2nnc(-c3ccccc3)n2-c2ccccc2)cc1,–,·,61,–,·,–
Cc1ccc(C)c(CSC2=NCCN2S(=O)(=O)c2ccccc2)c1,·,·,·,–,·,·
COc1ccc2c(c1)O/C(=C\c1ccco1)C2=O,·,–,–,–,–,–
O=C(C1=C[C@@H](c2ccc(C(F)(F)F)cc2)C[C@@H](OCc2ccc(CO)cc2)O1)N1CCN(Cc2ccccc2)CC1,–,–,–,–,–,80.9
COc1cc(CN2CCN(c3ccc(C)cc3)CC2)cc([N+](=O)[O-])c1O,–,–,–,–,83,–
CCOC(=O)N1CCN(CC(=O)Nc2cc(OCC)ccc2OCC)CC1,–,–,60,–,–,–
Cc1ccc(C(=O)N/C(=C\c2cccc([N+](=O)[O-])c2)C(=O)NC(Cc2ccccc2)C(=O)O)cc1 (configuration not stated),·,·,·,–,·,·
CC(C)CC1C(C#N)=C(N)OC2=C1C(=O)CC(c1ccccc1)C2 (configuration not stated),–,–,–,–,–,–
CCOC(=O)N1CCN(C(=O)Cc2ccccc2OC)CC1,·,·,·,–,·,·
Cc1cccc(C(=O)N[C@H](C(=O)OCc2cc(=O)n3c(n2)sc2ccccc23)C(C)C)c1,–,–,–,–,–,69
O=C(CCN(CCO)Cc1ccccc1)Nc1ccc(Br)cc1,–,–,–,–,–,–
CN(C(=O)c1ccc(Br)o1)C1(C)CCS(=O)(=O)C1 (configuration not stated),·,·,·,–,·,·
COc1ccc(CCNC(=O)c2cc3c(=O)n4ccccc4nc3n(Cc3ccco3)c2=N)cc1OC,·,·,·,–,·,·
O=C(NC1CCCCC1)C(c1cccs1)N(C(=O)C(F)(F)F)c1ccccc1 (configuration not stated),–,–,–,–,–,–
O=C(c1ccc(F)cc1)C(CCCCCC(CN1CCOCC1)C(=O)c1ccc(F)cc1)CN1CCOCC1 (configuration not stated),–,–,–,–,70.4,–
Cc1cc(C)c2nc(-c3ccncc3)cc(C(=O)N3CCN(Cc4ccccc4Cl)CC3)c2c1,·,·,·,–,·,·
Cc1cc(/C=C2\SC(=S)NC2=O)c(C)n1-c1cccc(O)c1,·,–,–,–,–,53
CC(=O)Nc1ccc(-c2csc(NC(=O)C3CC(=O)N(c4ccc5c(c4)OCCO5)C3)n2)cc1 (configuration not stated),·,–,–,–,–,87.2
COc1cc(/C=C(\CC(=O)O)c2nc3ccccc3s2)cc(OC)c1O,–,–,–,–,–,58
COc1cccc(Nc2nc(NCCO)c3ccccc3n2)c1,–,–,–,–,–,–
CCOC(=O)C1CCCN(Cc2cccs2)C1 (configuration not stated),–,–,55.5,–,71.0,–
SMILES,Mcl-1 Bim block,eIF4E 4G PPI,Mcl1 Bid PPI,MCL1-BIM inh,14-3-3 Bad PPI,Mcl1 Noxa PPI
CSc1nnc2c3cc(C)ccc3n(Cc3ccccc3)c2n1,–,–,–,–,88[fluorescence artefact?],–
Cc1cccc2cc(/C=N/NC(=O)c3ccccc3O)c(Cl)nc12,–,–,–,–,–,83
COc1ccc(CNC(=O)CN2C(=O)NC(Cc3ccccc3)(c3ccccc3)C2=O)cc1OC (configuration not stated),·,·,·,–,·,·
COC(=O)c1ccc2c(=O)n(CC3CCCO3)c(SCC(=O)Nc3ccc(OC)cc3OC)nc2c1 (configuration not stated),·,–,57,–,–,–
CC1CN(CCc2ccccc2)c2nc3c(c(=O)n(CC(N)=O)c(=O)n3C)n2C1 (configuration not stated),·,·,·,–,·,·
COc1cc(CN2CCC(C(=O)NC3CCCC3)CC2)cc(Br)c1O,–,–,50.7,–,–,–
O=C(OCCN1C(=O)c2cccc3c(N4CCOCC4)ccc(c23)C1=O)c1ccccc1Cl,–,–,–,–,–,–
O=C(N=C1c2ccccc2CN1c1cccc(Cl)c1)c1cccnc1,–,–,–,–,–,–
O=C1/C(=C/c2ccc(N3CCOCC3)o2)SC(=Nc2ccccc2)N1CCc1c[nH]c2ccccc12,–,–,–,–,–,–
COc1ccc(CN(C)CC(=O)Nc2cccc(S(=O)(=O)N(C)c3ccccc3)c2)c(OC)c1,·,·,·,–,·,·
CCN(CC)CCNC(=O)c1ccc(CS(=O)(=O)c2ccc(Br)cc2)o1,–,–,58.4,–,–,–
CC(=O)OCCCN1C(=O)c2cccc3cc(Br)cc(c23)C1=O,·,·,·,–,·,·
